From the supplement of paper PMC11732987, “Enantioselective OTUD7B fragment discovery through chemoproteomics screening and high-throughput optimisation” (Communications Chemistry, 2025)
A number with no mark means an inactive call.

These targets were tested with ClCC(=O)N1CCCC1=O (assay: log2 ratio of Biotin-Ahx-Ub-VS probe labelling (fragment/DMSO); higher = less target engagement (more negative = stronger competition), active = hit call of the paper (q ≤ 0.05, log2 ratio ≤ -1)). Conditions: compound concentration: 200 uM; treatment time: 3 h.
Protocol: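 Competitive ABPP in HEK293T cell lysate. Lysates were treated with each chloroacetamide fragment at 200 µM for 3 h, then with Biotin-Ahx-Ub-VS (0.5 µM, 1 h), NeutrAvidin-enriched and analysed by diaPASEF LC-MS/MS. Protein LFQ was median-normalised; average log2 ratio is fragment/DMSO from an unpaired t-test (n=3 treated, n=44 DMSO). Hits: q ≤ 0.05, log2 ratio ≤ -1, unique peptides ≥ 2.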

UniProt O15372, sequence (O15372 whole entry): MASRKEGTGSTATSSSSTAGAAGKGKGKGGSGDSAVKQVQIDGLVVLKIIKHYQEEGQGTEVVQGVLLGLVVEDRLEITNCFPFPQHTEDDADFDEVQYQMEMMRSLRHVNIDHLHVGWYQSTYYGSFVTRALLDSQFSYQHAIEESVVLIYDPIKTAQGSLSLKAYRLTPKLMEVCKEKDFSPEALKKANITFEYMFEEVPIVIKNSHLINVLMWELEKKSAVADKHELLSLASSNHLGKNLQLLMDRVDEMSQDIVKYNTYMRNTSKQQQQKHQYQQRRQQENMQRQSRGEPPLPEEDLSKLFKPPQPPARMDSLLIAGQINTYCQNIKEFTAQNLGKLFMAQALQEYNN
UniProt Q9UHP3, sequence (Q9UHP3 whole entry): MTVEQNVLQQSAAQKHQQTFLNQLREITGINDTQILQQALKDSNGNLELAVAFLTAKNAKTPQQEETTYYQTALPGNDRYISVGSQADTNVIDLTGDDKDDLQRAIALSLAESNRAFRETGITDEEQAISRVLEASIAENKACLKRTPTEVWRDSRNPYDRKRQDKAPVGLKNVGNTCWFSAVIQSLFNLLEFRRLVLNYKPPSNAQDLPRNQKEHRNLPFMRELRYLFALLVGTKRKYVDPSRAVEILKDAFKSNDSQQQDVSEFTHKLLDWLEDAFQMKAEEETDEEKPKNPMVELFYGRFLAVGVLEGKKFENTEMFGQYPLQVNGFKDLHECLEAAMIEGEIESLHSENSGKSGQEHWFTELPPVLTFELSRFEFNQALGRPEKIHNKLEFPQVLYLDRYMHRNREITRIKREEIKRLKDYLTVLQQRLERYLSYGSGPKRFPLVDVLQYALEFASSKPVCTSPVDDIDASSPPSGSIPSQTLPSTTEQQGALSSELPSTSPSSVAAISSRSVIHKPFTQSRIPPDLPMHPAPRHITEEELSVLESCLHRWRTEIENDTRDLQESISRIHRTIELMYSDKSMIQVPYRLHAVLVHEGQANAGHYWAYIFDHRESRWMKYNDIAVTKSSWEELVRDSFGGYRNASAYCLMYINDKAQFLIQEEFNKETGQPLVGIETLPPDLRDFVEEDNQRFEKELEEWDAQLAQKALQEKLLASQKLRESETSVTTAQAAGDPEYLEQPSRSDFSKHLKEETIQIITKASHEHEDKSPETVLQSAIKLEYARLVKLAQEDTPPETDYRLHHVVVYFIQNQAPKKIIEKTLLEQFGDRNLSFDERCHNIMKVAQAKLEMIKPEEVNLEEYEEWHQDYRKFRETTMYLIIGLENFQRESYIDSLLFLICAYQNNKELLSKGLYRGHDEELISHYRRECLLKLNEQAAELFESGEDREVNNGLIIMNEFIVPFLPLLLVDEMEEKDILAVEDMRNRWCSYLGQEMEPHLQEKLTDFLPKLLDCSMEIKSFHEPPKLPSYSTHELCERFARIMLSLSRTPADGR
UniProt O00303, sequence (O00303 whole entry): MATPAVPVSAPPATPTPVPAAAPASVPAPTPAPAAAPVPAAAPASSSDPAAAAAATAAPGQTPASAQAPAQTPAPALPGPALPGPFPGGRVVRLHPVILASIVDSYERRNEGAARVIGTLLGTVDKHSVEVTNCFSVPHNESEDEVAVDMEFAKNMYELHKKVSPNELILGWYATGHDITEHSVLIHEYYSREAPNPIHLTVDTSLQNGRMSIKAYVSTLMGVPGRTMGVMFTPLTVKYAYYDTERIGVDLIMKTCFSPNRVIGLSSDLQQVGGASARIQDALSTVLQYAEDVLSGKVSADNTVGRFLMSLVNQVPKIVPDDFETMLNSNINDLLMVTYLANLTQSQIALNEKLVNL
UniProt Q9Y5K5, sequence (Q9Y5K5 whole entry): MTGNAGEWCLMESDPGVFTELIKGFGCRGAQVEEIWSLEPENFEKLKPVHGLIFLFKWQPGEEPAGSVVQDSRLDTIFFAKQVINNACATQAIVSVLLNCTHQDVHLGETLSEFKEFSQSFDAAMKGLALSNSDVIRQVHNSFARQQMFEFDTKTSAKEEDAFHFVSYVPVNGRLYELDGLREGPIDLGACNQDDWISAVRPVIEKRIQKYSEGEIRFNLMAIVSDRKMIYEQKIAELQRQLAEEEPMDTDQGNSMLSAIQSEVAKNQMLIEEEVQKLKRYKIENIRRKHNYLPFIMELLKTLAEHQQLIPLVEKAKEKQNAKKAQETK
UniProt Q86UV5, sequence (Q86UV5 whole entry): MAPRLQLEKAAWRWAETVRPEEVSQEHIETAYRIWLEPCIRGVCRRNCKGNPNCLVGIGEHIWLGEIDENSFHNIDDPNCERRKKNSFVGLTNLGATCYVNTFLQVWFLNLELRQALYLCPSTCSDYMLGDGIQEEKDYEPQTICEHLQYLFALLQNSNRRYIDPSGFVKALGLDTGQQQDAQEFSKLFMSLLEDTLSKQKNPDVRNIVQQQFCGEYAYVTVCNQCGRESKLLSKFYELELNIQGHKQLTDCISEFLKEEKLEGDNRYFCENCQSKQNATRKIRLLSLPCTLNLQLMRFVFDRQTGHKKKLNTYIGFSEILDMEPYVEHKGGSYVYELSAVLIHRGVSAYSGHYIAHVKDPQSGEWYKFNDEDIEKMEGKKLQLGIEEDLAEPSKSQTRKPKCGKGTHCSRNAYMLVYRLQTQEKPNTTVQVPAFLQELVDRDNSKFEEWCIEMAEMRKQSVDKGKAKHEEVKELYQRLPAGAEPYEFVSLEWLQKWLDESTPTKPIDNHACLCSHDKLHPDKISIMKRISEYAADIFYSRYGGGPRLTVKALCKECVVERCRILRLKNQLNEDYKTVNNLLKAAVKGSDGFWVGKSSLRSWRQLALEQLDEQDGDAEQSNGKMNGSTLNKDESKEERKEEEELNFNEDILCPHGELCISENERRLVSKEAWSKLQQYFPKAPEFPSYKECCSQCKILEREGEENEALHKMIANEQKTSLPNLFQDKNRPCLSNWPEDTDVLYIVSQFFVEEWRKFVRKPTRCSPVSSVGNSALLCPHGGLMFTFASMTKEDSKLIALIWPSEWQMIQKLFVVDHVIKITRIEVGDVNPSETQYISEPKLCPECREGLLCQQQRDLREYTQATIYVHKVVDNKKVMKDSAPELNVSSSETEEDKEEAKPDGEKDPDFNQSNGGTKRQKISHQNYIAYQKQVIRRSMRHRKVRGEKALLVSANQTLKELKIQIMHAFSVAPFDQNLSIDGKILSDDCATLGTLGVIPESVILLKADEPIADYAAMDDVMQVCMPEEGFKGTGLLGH
UniProt Q13107, sequence (Q13107 whole entry): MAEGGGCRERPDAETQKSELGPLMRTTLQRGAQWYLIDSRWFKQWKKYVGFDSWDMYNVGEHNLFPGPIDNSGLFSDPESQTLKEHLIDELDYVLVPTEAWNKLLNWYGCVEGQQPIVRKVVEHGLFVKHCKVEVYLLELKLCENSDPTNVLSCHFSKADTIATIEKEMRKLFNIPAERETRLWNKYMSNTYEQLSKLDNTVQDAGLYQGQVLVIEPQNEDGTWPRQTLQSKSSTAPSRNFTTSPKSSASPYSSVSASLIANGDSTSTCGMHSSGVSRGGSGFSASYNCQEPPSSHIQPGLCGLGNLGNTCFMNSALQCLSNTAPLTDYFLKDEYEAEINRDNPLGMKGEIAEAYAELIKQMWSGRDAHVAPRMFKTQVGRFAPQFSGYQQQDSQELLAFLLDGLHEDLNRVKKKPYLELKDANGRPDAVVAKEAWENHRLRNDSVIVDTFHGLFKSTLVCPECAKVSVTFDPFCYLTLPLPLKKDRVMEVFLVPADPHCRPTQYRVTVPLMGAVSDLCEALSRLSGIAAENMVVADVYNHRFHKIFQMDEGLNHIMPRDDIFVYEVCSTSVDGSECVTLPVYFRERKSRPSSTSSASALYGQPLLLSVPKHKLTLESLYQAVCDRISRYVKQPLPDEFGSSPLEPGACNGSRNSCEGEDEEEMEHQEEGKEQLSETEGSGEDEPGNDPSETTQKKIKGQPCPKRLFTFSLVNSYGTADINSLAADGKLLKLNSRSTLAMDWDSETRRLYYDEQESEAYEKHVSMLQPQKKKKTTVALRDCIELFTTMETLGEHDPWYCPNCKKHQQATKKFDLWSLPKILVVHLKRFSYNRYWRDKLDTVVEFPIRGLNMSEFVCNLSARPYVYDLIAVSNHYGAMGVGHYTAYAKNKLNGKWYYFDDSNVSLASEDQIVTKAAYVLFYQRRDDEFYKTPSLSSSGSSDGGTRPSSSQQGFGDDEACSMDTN
UniProt Q14694, sequence (Q14694 whole entry): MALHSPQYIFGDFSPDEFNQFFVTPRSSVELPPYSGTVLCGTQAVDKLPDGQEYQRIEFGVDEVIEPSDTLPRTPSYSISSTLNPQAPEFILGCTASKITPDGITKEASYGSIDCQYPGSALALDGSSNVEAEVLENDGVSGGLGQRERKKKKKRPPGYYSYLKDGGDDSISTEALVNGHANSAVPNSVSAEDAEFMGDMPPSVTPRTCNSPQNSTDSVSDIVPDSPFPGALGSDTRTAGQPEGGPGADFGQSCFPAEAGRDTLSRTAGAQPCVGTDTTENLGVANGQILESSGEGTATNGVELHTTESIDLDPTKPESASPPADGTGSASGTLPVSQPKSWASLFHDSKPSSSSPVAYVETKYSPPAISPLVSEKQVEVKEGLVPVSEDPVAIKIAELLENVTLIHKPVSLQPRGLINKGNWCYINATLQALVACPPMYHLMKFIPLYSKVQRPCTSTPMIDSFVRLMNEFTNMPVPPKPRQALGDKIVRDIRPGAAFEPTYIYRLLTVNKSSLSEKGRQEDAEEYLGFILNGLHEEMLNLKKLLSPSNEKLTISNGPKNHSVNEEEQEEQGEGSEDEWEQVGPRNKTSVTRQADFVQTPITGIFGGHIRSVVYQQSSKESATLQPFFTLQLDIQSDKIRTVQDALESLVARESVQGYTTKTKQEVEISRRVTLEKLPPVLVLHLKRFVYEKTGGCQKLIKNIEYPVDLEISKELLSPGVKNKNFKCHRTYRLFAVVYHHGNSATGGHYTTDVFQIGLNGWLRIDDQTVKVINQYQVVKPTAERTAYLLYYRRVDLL

Target | log2 ratio of Biotin-Ahx-Ub-VS probe labelling
USP10 (UniProt Q14694) | -0.0833
USP25 (UniProt Q9UHP3) | -0.183
USP4 (UniProt Q13107) | -0.146
EIF3F (UniProt O00303) | -0.166
USP48 (UniProt Q86UV5) | -0.22
EIF3H (UniProt O15372) | 0.0752
UCHL5 (UniProt Q9Y5K5) | -0.166
OTUD7B (UniProt Q6GQQ9) | -0.251
